From PubChem BioAssay AID2288 (National Center for Advancing Translational Sciences (NCATS), 2010)
Screen size: about 340,000 compounds; fewer than 10 were called active. Inconclusive results (about 2%) are left out. Calls follow the shape of the dose curve; as a rule, active = well fitted curve in the direction sought with a large enough effect; inconclusive = small, poorly fitted or top-dose-only effect, or another doubt; inactive = no such curve, though single readings can be large or run the other way. Not all results are given here.

Experiment: qHTS Assay for Modulators of miRNAs and/orActivators of miR-21;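 also: % of control where 0% means no effect; miR-21 action dims this reporter so a rising signal means less miR-21 action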
Details: HeLa miR-21 FLuc reporter, luciferase, 48 h; series mostly up to 38.3 µM; activity change, positive = activation: at the top concentration
In short: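 Luminescence from a firefly luciferase reporter carrying a miR-21 binding site downstream, stably expressed under a CMV promoter in HeLa cells that make miR-21 endogenously, reports miRNA modulation after 48 h compound exposure up to approximately 40uM final.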

Activity change, positive = activation, inactive:
O=C(CCOc1ccccc1)N(Cc1cccnc1)c1nc2ccc(Cl)cc2s1 -2.02%, CC(C)(C)NC(=O)CSc1nc(-c2ccc(F)cc2)cc(C(F)(F)F)n1 10.2%, O=C(CSc1nc2nccnc2c(=O)n1CCc1c[nH]c2ccccc12)Nc1ccccc1F 11.4%, Cn1c(SCC(=O)N2CCCc3ccccc32)ncc(C(=O)Nc2ccc(F)cc2)c1=O -2.64%, Cc1ccc(Cl)cc1N(C)C(=O)Cn1nc(Cc2cccnc2)c2ccccc2c1=O -8.75%, COc1ccc(SCc2cc(=O)c3ccc(C)c(C)c3[nH]2)cc1 1.63%, Cc1cccc(OCCSc2nc3ccccc3n2CC(=O)N2CCCCC2)c1C 8.76%, COc1ccc(NC(=O)C(c2ccccc2)N2Cc3ccccc3C2=O)cc1 (configuration not stated) -2.4%, CCCN1CN=C(NS(=O)(=O)c2ccc(NC(C)=O)cc2)NC1 -7.13%, COc1ccc(-c2nn3c(=O)cc(CN4CCN(C(=O)c5ccc(OC)c(OC)c5)CC4)nc3s2)cc1 -0.908%, CCOC(=O)c1c(C)[nH]c(C)c1S(=O)(=O)N(C)CC(=O)N1CCN(c2ccccc2)CC1 -3.7%, COc1ccc2c(c1)c(=O)c(C(=O)c1ccccc1)cn2CC(=O)Nc1ccc2c(c1)OCCO2 -0.936%, Cc1ccc(CNS(=O)(=O)c2ccc(C(=O)N(C)C)s2)cc1 -3.73%, COc1ccc(-c2c3c(=O)n(C)c(=O)n(C)c3c3c(C)nc4ccccc4n23)cc1 0.257%, Cc1ccc(CN(C(=O)COc2ccc(Cl)cc2C)C2CCS(=O)(=O)C2)o1 (configuration not stated) -1.35%, Cc1ccc(NC(=O)c2ccc3[nH]c(C)cc(=O)c3c2)c(C)c1 -42.2%, Cc1ccccc1CCNC(=O)C1CCN(c2nc3ccccc3nc2C(F)(F)F)CC1 6.8%, COC(=O)c1ccc(NC(=O)CCc2c(C)nn(-c3ccc(N4CCCC4)nn3)c2C)cc1 0.69%, Cc1cc(C)cc(NC(=O)c2cnc3sc(N4CCCC4)nn3c2=O)c1 8.36%, O=C(Cn1cnc2c(oc3ccccc32)c1=O)Nc1ccc(OC(F)(F)F)cc1 -0.243%, COc1ccccc1C(=O)OCc1cc(=O)n2nc(-c3cccs3)sc2n1 -12.8%, Cc1ccc(-c2nnc(SCc3ccccc3C)o2)cc1 -49.1%, CCN(CC)C(=O)CSc1nc2ccsc2c(=O)n1Cc1ccccc1Cl 9.18%, COc1ccc(CCNCc2c(C(=O)O)c(C)n(Cc3cccc(C)c3)c2C)cc1OC 0.673%, COc1ccc(-n2c(=O)c3c(c4cc(OC)ccc4n3C)n(Cc3cccc(C)c3)c2=O)cc1 -0.701%, COc1ccc(OC)c(CCNC(=O)CCCn2c(=O)c3cccn3c3cccnc32)c1 -7.82%, Cc1nn2c(=O)cc(COC(=O)c3cccc(NC(=O)COc4ccccc4Cl)c3)nc2s1 -1.72%
